# Source: PubChem BioAssay (National Center for Advancing Translational Sciences (NCATS))
# Sampled rows, rich in hits. Any-hit rate of the full collection: about 14%.
# FBPA Giardia inh – qHTS Assay for Inhibitors of Fructose-1,6-bisphosphate Aldolase from Giardia Lamblia; A8B2U2; purified Giardia FBPA; Potency, µM (series often up to 59.6 µM), for the others: at the highest dose activity, negative = inhibition, actives largely listed as inhibitors; 290,000 compounds, 0.71% hits; AID 2451, 2010; further: potency means the concentration at half of the fitted maximal effect; nearly all actives have a fitted effect of over 55% in size
# Target sequence (A8B2U2 whole entry, looked up): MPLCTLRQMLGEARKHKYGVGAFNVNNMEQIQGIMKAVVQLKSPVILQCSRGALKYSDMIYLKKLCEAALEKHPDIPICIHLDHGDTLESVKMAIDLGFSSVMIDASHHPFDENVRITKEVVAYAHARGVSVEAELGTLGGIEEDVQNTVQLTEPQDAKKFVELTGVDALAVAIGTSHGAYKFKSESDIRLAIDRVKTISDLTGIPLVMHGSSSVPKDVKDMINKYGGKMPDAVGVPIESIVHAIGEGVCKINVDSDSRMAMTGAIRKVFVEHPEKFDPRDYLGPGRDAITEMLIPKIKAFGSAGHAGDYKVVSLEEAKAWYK
#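 40 nM FBPA preincubated 10 min at RT with compound (up to 57.5 uM final), then substrate plus GAPDH/TPI/NAD/arsenate coupling and diaphorase/resazurin added. Fluorescence read after 20 min at RT, 525/598 nm.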
# Pf growth 96h – Primary qHTS for delayed death inhibitors of the malarial parasite plastid, 96 hour incubation. AID 504834, 2011. Potency, µM (top dose mostly 28.7 µM), without a hit: top-dose activity change, negative = inhibition, hits mostly inhibitors. 320,000 compounds, 6.9% hits. P. falciparum luciferase reporter growth, 96 h; further: potency means the concentration at half of the fitted maximal effect
#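 Delayed-death screen, second-generation endpoint: infected erythrocytes, 2% hematocrit, 0.05% parasitemia final; 96 hours at 37 C, 5% CO2; luciferase detection reagent; luminescence decrease equals reduced growth.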
# Sm TGR block – qHTS Assay for the Inhibitors of Schistosoma Mansoni Peroxiredoxins. Potency, µM (titrated, usually from 114 µM), for inactives: at the highest dose activity change, negative = inhibition, most hits filed as inhibitors. Schistosoma mansoni thioredoxin glutathione reductase (TGR), Q962Y6. 360,000 compounds, 3% hits. purified TGR, DTNB reduction, TNB absorbance 405 nm; further: potency means the concentration at half of the fitted maximal effect; nearly all actives have a fitted effect of over 60% in size
#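 Kinetic colorimetric format: TGR-catalysed, NADPH-driven DTNB reduction monitored via TNB absorbance. Enzyme dispensed at 20 nM; compound exposure 15 min at room temperature before reaction start.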
# HCMV inh – qHTS Assay for inhibitors of the human cytomegalovirus (HCMV). activity change, negative = inhibition, % at 57.5 µM. AID 1259415, 2018. 410,000 compounds, 4.5% hits. HFF cells, HCMV-luciferase reporter, 72 h; stronger effect = lower value; in the data active means activity change below about -60%; inconclusive means no clear call, values can overlap the other calls; inactive means above about -39%
#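 Inhibition of viral replication was scored as loss of reporter luminescence in HFFs infected with HCMV-luciferase (MOI 1 PFU/cell) for 72 h; compounds tested at 2 doses, normalized to buffer and Salinomycin controls.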
# Pf growth 48h – Primary qHTS for delayed death inhibitors of the malarial parasite plastid, 48 hour incubation; 310,000 compounds, 5.9% hits; Potency, µM (doses to about 28.7 µM), without a hit: at the highest dose activity change, negative = inhibition, hits mostly inhibitors; P. falciparum luciferase growth in erythrocytes, 48 h; AID 504832, 2011; further: potency means the concentration at half of the fitted maximal effect
#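 Cell-based growth assay: transgenic P. falciparum expressing firefly luciferase, cultured in red cells within RPMI 1640 containing 0.5% w/v Albumax, 24 mM bicarbonate and gentamycin. A drop in luciferase activity indicates inhibition.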
# * marks the source's active call; other numbers are inactive results; ? = inconclusive; nt = no result shown. Unless noted, the call rests on the fitted dose curve; in most records, active means well fitted curve in the direction sought with a large enough effect; inconclusive means small, poorly fitted or top-dose-only effect, or another doubt; inactive means no such curve, though single readings can be large; an effect the other way counts as inactive or inconclusive. On the % scale 0 is the no-effect control and ±100 the full control effect.
SMILES,FBPA Giardia inh,Pf growth 96h,Sm TGR block,HCMV inh,Pf growth 48h
CCN(CC)S(=O)(=O)c1ccc(N2CCCC2)c(NC(=O)c2ccc(N3CCCC3=O)cc2)c1,nt,11.7µM*,3.5%,-22.7,13.1µM*
CC[C@H](C)[C@H](NC(=O)[C@H](C)NC(=O)[C@@H](N)C(C)C)C(=O)N[C@H](C(=O)N[C@H](C(=O)N[C@@H](CC(C)C)C(=O)N[C@H](C(=O)N[C@@H](CCCCN)C(=O)O)C(C)C)C(C)C)[C@@H](C)O,8.4%,nt,nt,nt,nt
CC(C)n1cnc2c(Nc3cccc(Cl)c3)nc(NCCCO)nc21,-5.5%,14.7µM*,3.9%,92.5,?
C[n+]1ccccc1/C=C/c1c(F)cccc1F,?,?,12.6µM*,?,13.1µM*
COc1ccc(NC(=O)C2=C(C)Nc3ncnn3C2c2ccc[nH]2)cc1 (stereo not given),nt,nt,-0.6%,-4.6,nt
Cn1nc(C(=O)NC2CCC(O)CC2)c2ccccc2c1=O (stereo not given),nt,1.8%,1.2%,-64.5*,1.5%
COc1ccc(OC)c(CN(CC(F)(F)F)S(=O)(=O)c2ccccc2Br)c1,nt,nt,nt,-29.6,nt
COc1ccc2c(Cl)c(C(=O)NCCCn3ccnc3)sc2c1Cl,12.5%,?,1.2%,-11.4,10.4µM*
CC(C)(C)OC(=O)N1CCC[C@H]1C(=O)N/N=C/c1cccc2nccnc12,-10.6%,?,9.1%,-12.0,14.7µM*
CCN1C(=O)[C@H]2[C@@H](c3ccc(-c4ccccc4)c(OC)c3)N[C@@](Cc3ccccc3)(C(=O)OC)[C@H]2C1=O,nt,0.657µM*,-8.7%,11.3,1.85µM*
O=C(O)c1cc(-c2ccc(O)cc2)on1,-5.2%,?,18.3%,-24.4,7.5%
Oc1ccc(C[C@H]2CN([C@@H](Cc3ccc(O)cc3)CN3CCC[C@@H]3CN3C(=S)NC[C@@H]3Cc3ccccc3)C(=S)N2CCc2ccccc2)cc1,nt,nt,nt,-15.1,nt
COc1ccc(Cl)cc1NC(=O)CSc1nccn1Cc1ccco1,nt,nt,9.9%,?,nt
COC(=O)c1ccc2c(=O)n(CCCCCC(=O)NCc3ccc(OC)cc3)c(=O)[nH]c2c1,nt,nt,0.3%,13.7,nt
O=C(CN1CCC(C(=O)c2ccc(Cl)cc2)CC1)NC1CCCC1,nt,39.0%,1.2%,-7.8,-38.8%
NC(=O)COC(=O)c1c2c(nc3ccccc13)CCCCC2,3.5%,-12.8%,0.0%,-12.0,-19.7%
Cc1cc(C(=O)CSc2nncs2)c(C)n1-c1c(C)n(C)n(-c2ccccc2)c1=O,0.4%,nt,-32.7%,-21.4,9.0%
CC(=O)C(C)n1c(CN(C)Cc2ccccc2)nc2c1c(=O)n(C)c(=O)n2C (stereo not given),11.8%,-26.5%,2.2%,-1.5,-12.0%
CCN1C(=O)N(CC)c2cccc3cccc1c23,-17.6%,?,-6.5%,1.5,32.5%
COc1ccccc1N(C)S(=O)(=O)c1ccc(C(=O)Nc2ccncc2)cc1,nt,?,-0.7%,?,?
COc1cccc(-n2cc(C(=O)Nc3ccccc3C(N)=O)c3ccccc3c2=O)c1,nt,nt,4.3%,-79.8*,nt
O=C(c1cccs1)N1CCc2c([nH]c3ccccc23)C1c1ccc(Cl)cc1 (stereo not given),-1.0%,10.4µM*,-23.4%,?,10.4µM*
CC(C)[C@H](CO)Nc1nc(NCc2ccc(S(N)(=O)=O)cc2)c2ncn(C(C)C)c2n1,-27.5%,?,4.4%,-96.0*,?
C[C@H](CO)N1C[C@H](C)[C@@H](CN(C)S(=O)(=O)c2cccs2)Oc2ccc(NC(=O)Nc3ccccc3)cc2C1=O,nt,nt,nt,-65.0*,nt
Cc1ccc(C(=O)Nc2sc3c(c2C(=O)NCc2ccco2)CCCC3)cc1,-7.8%,?,-13.3%,12.0,nt
Cc1ccc(-c2nc(CS(=O)(=O)CC(=O)Nc3cc(C)ccc3C)c(C)o2)cc1,nt,nt,-34.9%,-14.9,nt
